{
  "source": "PubChem BioAssay (Tox21)",
  "note": "Results filed as inconclusive are left out. Where a call stands in place of a potency, no number is given. Activity calls are given as the source filed them. Calls follow the shape of the dose curve; as a rule, active = well fitted curve in the direction sought with a large enough effect in the repeat runs; inconclusive = weak or mixed curves; inactive = no such curve, though single readings can be large; an effect the other way counts as inactive or inconclusive. Potency is read from the fitted curve at half-maximal effect.",
  "data": [
    {"system": "not listed separately", "test": "qHTS assay to identify small molecule antagonists of the androgen receptor (AR) signaling pathway using the MDA cell line - cell viability counter screen (AID 743041; also: nearly all actives have a fitted effect of over 45% in size)", "conditions": "MDA-kb2 viability, CellTiter-Fluor, 16 h, cells co-treated with R1881 androgen agonist; series mostly up to 70.3 µM", "how_it_was_run": "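Viability read by CellTiter-Fluor fluorescence in the same wells as the antagonist screen, added after 15.5 h of a 16 h, 37C exposure. Human breast carcinoma MDA-kb2 AR-luc cells, compounds co-dosed with agonist R1881.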", "values": [
      {"smiles": "CC(C)(C)OO", "Potency": "inactive"},
      {"smiles": "CCOC(=O)OC1=C(c2cc(C)ccc2C)C(=O)NC12CCC(OC)CC2", "note": "(stereo not given)", "Potency": "inactive"},
      {"smiles": "C[C@]12Cc3nonc3C[C@@H]1CC[C@@H]1[C@@H]2CC[C@@]2(C)[C@H]1CC[C@]2(C)O", "Potency": "inactive"},
      {"smiles": "c1ccc(OCC2CO2)cc1", "note": "(stereo not given)", "Potency": "inactive"},
      {"smiles": "C[C@]12CC[C@@H]3c4ccc(OC(=O)N(CCCl)CCCl)cc4CC[C@H]3[C@@H]1CC[C@@H]2O", "Potency": "inactive"},
      {"smiles": "O=C(CCCN1CCC2(CC1)C(=O)NCN2c1ccccc1)c1ccc(F)cc1", "Potency": "inactive"},
      {"smiles": "CCC[CH2][Sn]([CH2]CCC)([CH2]CCC)[O]C(=O)c1ccccc1", "Potency": "1.93 µM (active)"},
      {"smiles": "CC(=O)O[C@H]1CC[C@@]2(C)C(=CC[C@@H]3[C@@H]2CC[C@]2(C)C(=O)CC[C@@H]32)C1", "Potency": "inactive"},
      {"smiles": "O=C(O)COc1nc(Cl)c(Cl)cc1Cl", "Potency": "inactive"},
      {"smiles": "O=C(CBr)c1ccc(O)cc1", "Potency": "inactive"},
      {"smiles": "CC(C)(C)c1ccc(CSc2cnn(C(C)(C)C)c(=O)c2Cl)cc1", "Potency": "0.0306 µM (active)"},
      {"smiles": "COc1ccc(/C(=C/C(=O)N2CCOCC2)c2ccc(Cl)cc2)cc1OC", "Potency": "inactive"},
      {"smiles": "S=C(SSC(=S)N1CCCCC1)N1CCCCC1", "Potency": "1.06 µM (active)"},
      {"smiles": "ClC1=C(Cl)[C@]2(Cl)[C@H]3[C@H]([C@H]4C=C[C@H]3C4)[C@@]1(Cl)C2(Cl)Cl", "Potency": "inactive"},
      {"smiles": "COP(=S)(OC)Oc1cc(Cl)c(Br)cc1Cl", "Potency": "inactive"},
      {"smiles": "CCN(CC)c1c([N+](=O)[O-])cc(C(F)(F)F)c(N)c1[N+](=O)[O-]", "Potency": "inactive"},
      {"smiles": "Clc1ccc(-c2ccc(Cl)c(Cl)c2Cl)c(Cl)c1Cl", "Potency": "inactive"},
      {"smiles": "FC(F)(F)c1cccc(C2=CCN(CCc3ccc4ccccc4c3)CC2)c1", "Potency": "inactive"},
      {"smiles": "CCCN(CC)CC1COC2(CCC(C(C)(C)C)CC2)O1", "note": "(stereo not given)", "Potency": "inactive"},
      {"smiles": "Clc1ccc(C(c2ccc(Cl)cc2)C(Cl)(Cl)Cl)cc1", "Potency": "inactive"},
      {"smiles": "O=[N+]([O-])c1c2ccccc2cc2ccccc12", "Potency": "inactive"},
      {"smiles": "S=C=Nc1cccc2ccccc12", "Potency": "inactive"},
      {"smiles": "Nc1ccccc1C(=O)OC/C=C/c1ccccc1", "Potency": "inactive"},
      {"smiles": "c1ccc(Nc2ccc3ccccc3c2)cc1", "Potency": "inactive"}
    ]},
    {"target": "Androgen receptor (Homo sapiens) (UniProt P10275)", "sequence (P10275 whole entry, looked up)": "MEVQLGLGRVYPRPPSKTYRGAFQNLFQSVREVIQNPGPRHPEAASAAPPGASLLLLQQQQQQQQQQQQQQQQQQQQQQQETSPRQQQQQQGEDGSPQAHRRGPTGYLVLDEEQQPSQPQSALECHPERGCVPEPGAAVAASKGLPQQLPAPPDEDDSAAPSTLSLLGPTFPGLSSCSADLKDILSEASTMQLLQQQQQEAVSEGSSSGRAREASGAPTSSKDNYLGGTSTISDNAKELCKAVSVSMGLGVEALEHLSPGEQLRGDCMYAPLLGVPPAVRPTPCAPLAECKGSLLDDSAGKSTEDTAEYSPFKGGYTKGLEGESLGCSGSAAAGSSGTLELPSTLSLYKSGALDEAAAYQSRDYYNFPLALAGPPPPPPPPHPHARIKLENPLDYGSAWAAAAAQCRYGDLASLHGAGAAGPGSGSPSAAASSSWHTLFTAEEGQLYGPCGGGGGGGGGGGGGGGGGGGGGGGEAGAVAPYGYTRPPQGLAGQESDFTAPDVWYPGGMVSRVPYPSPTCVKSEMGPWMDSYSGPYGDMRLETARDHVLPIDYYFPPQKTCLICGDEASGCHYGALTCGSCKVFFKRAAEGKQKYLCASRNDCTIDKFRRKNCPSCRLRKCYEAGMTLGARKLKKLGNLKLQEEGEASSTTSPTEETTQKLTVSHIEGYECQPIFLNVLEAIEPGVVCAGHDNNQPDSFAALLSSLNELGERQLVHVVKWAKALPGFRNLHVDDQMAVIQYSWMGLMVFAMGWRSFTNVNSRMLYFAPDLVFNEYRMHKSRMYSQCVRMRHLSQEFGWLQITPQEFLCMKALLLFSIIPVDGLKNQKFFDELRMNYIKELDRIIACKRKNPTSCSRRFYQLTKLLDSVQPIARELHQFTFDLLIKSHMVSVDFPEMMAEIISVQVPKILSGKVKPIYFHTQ", "test": "qHTS assay to identify small molecule antagonists of the androgen receptor (AR) signaling pathway using the MDA cell line (AID 743042; also: nearly all actives have a fitted effect of over 55% in size)", "conditions": "MDA-kb2 AR-luc, MMTV luciferase, R1881 antagonist, 16 h; series mostly up to 70.3 µM", "how_it_was_run": "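Antagonist mode: compounds plus R1881 agonist added to MDA-kb2 AR-luc cells, incubated 16 h at 37C. Luciferase reporter luminescence quantified, with multiplexed CellTiter-Fluor readout for cell viability.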", "values": [
      {"smiles": "CC(C)(C)OO", "Potency": "inactive"},
      {"smiles": "C[C@]12Cc3nonc3C[C@@H]1CC[C@@H]1[C@@H]2CC[C@@]2(C)[C@H]1CC[C@]2(C)O", "Potency": "29.8 µM (active)"},
      {"smiles": "CC(=O)O[C@H]1CC[C@@]2(C)C(=CC[C@@H]3[C@@H]2CC[C@]2(C)C(=O)CC[C@@H]32)C1", "Potency": "inactive"},
      {"smiles": "COc1ccc(/C(=C/C(=O)N2CCOCC2)c2ccc(Cl)cc2)cc1OC", "Potency": "30.6 µM (active)"},
      {"smiles": "Cc1ccc(OP(=O)(Oc2ccccc2)Oc2ccccc2)cc1", "Potency": "inactive"},
      {"smiles": "CCN(CC)c1c([N+](=O)[O-])cc(C(F)(F)F)c(N)c1[N+](=O)[O-]", "Potency": "inactive"}
    ]}
  ]
}
